Six1-Eya2 blk: Six1/Eya2 interaction inhibition | Q15475+O00167 | activity change, % (test concentration not listed) | AID 651725 | 0.56% of 360,000 active | AlphaScreen GST-Six1/His-Eya2 binding, biochemical; hits give low values; in the data active = activity change below about -65%; inconclusive = mostly about -30% to -63%
Target sequence (O00167 whole entry, looked up): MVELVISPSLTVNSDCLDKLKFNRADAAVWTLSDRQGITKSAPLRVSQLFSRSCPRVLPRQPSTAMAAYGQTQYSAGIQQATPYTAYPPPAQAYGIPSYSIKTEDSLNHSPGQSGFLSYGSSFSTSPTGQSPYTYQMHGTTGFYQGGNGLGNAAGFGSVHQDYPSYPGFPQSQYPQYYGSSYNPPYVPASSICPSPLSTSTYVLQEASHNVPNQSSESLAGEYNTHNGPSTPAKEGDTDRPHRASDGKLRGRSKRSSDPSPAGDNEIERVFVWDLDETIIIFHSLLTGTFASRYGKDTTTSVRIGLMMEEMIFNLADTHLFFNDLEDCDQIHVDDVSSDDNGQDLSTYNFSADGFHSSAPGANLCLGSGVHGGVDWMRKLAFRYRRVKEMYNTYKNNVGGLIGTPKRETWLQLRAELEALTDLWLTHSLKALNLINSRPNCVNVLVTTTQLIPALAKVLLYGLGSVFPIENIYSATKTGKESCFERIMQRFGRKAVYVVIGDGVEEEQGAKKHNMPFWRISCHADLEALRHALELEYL
Target sequence (Q15475 whole entry, looked up): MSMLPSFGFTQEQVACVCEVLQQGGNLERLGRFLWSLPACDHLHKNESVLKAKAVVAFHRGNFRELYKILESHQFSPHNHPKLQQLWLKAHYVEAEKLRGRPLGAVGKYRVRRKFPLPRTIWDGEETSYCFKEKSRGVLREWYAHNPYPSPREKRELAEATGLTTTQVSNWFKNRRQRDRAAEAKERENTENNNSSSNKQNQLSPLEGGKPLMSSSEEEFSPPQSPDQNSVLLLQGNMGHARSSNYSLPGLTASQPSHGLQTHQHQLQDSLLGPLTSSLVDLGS
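AlphaScreen luminescence read after one hour at 37 °C in darkness. Pin-transferred compounds met GST-Six1 and His-Eya2 protein (5X stock 250 nM/500 nM) plus glutathione donor and Ni-chelate acceptor beads (5X, 50 ug/mL).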
G9a block: G9a (human) methyltransferase inhibition; G9a H3K9 monomethylation, AlphaScreen, 2 h; Potency, µM (highest dose often 102 µM), usual class: inhibitors; AID 504332; 8.8% of 350,000 active; Q96KQ7; also: nearly all actives have a fitted effect of over 75% in size
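Signal arises when biotinylated H3K9 peptide, once monomethylated, bridges streptavidin donor and antibody-captured acceptor beads. Enzyme at 20 nM was preincubated 15 min with test compounds; peptide 500 nM and SAM 20 uM then reacted for 2 h.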
BAZ2B block: blocks human BAZ2B; 4.4% of 360,000 active; Potency, µM (top dose mostly 114 µM), usual class: inhibitors; AID 504333; AlphaScreen BAZ2B-H3K14Ac peptide displacement; also: nearly all actives have a fitted effect of over 60% in size
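In this displacement format the biotinylated H3(5-23) peptide acetylated at Lys14 serves as ligand at 50 nM, with BAZ2B at 50 nM in PBS pH 7.4 containing 0.01% Tween-20. Donor and acceptor beads are 10 ug/mL final.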
HP1b chromo inh: blocks HP1-beta chromodomain binding to methylated histone tails; Potency, µM (doses to about 114 µM), actives largely listed as inhibitors; AlphaScreen HP1-beta / biotin-H3K9me3 peptide binding; AID 540317; P83916; 0.56% of 390,000 active; also: nearly all actives have a fitted effect of over 70% in size
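Compound inhibition of the preformed complex between 50 nM HP1-beta and 50 nM biotinylated H3K9me3 peptide was read by AlphaScreen. Buffer was PBS pH 7.4 with 0.01% Tween-20. Incubations ran 30 min at room temperature, with 10 ug/mL donor/acceptor beads.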
CtBP-E1A blk: CtBP/E1A binding inhibition; 0.49% of 340,000 active; AlphaScreen GST-E1A/His-CtBP binding, 1536-well; hits give low values; activity change, % (test concentration not listed); in the data active = activity change below about -65%; inconclusive = mostly about -30% to -63%
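In 5 uL wells, 23 nL compound meets equimolar GST-E1A and His-CtBP (5X stock 125 nM each) for 2 h, 37 °C. Beads (5X, 50 ug/mL) then 1 h, 37 °C, dark.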
JMJD2A Tudor inh: inhibitors of human JMJD2A Tudor domain. O75164. AlphaScreen JMJD2A-Tudor / H3K4me3 peptide binding. Potency, µM (doses to about 114 µM), usual class: inhibitors. 4.4% of 390,000 active. AID 504339; also: nearly all actives have a fitted effect of over 50% in size
A number is an active result; - = inactive; ? = inconclusive; . = not tested or not shown; [ ] = remark or other dose. Hits are enriched below; roughly 10% of the tested compounds scored in any of these assays. Unless noted, calls follow the shape of the dose curve; as a rule, active = well fitted inhibition curve with a large enough effect; inconclusive = small, poorly fitted or top-dose-only effect; inactive = no such curve, though single readings can be large or run the other way.

SMILES	Six1-Eya2 blk	G9a block	BAZ2B block	HP1b chromo inh	CtBP-E1A blk	JMJD2A Tudor inh
CC(C)C(C)(C#N)NC(=O)CSc1nnc(-c2ccncc2)n1Cc1ccccc1 (stereo not given)	-	-	-	?	-	71µM
O=C(Nc1ccc(Cl)cc1)c1ccc2sc([C@@H]3O[C@H](CO)[C@@H](O)[C@H]3O)nc2c1	-	.	.	.	-	.
Cc1ccnc2nc(C(=O)Nc3nnc(CC(C)C)s3)nn12	-	25µM	-	-	-	45µM
CCOC(=O)C1CCN(Cc2c(O)ccc3ccccc23)CC1	-	3.5µM	-	-	-	-
COc1cc(C(=O)Nc2nnc(S(=O)(=O)N3CCCCCC3)s2)cc(OC)c1OC	-	-	-	-	-	-
COC(=O)c1cc2nc(-c3ccc(OC)c(OC)c3)cc(C(F)(F)F)n2n1	-	-	-	-	-	-
Cc1nc(SCC(=O)NC(=O)NCc2ccco2)nc(C)c1C	-	50µM	?	-	-	-
CCC1(C)Cc2ccccc2-c2c1c(=O)n(-c1ccc(C)cc1)c1nnnn21 (stereo not given)	-	50µM	-	-	.	-
CC1=CC2=NC(=O)/C(=C\c3cccn3CCOc3ccccc3)C(=N)N2O1	-	?	?	-	.	?
Cc1ccc(NC(=O)c2ncn(CC(=O)NCc3nc4ccccc4[nH]3)n2)cc1C	-	.	.	-	-	-
CCCS(=O)(=O)N1CCN(c2ccccn2)CC1	-	-	-	-	-	-
COCCOC(=O)C1=C(C)N(c2ccccc2)C(=S)NC1c1ccccc1C(F)(F)F (stereo not given)	-	-	-	-	.	?
CCCn1c(C(C)NC(=O)c2ccccc2)n[nH]c1=S (stereo not given)	-	.	-	-	-	8.9µM
Cc1nc2ccccn2c1C(=O)NN	-	?	?	-	-	-
O=C(CNC(=O)c1ccccc1)N[C@@H](C(=O)Nc1cc(C(F)(F)F)ccc1Cl)c1ccccc1	.	.	.	.	.	-
CC1N=C2c3ccccc3N=C(SCC(=O)NCCc3ccccc3)N2C1=O (stereo not given)	.	?	-	-	.	-
CCOc1ccc(-c2cn(-c3cccc(SC)c3)c(=O)[nH]2)cc1	-	28µM	-	-	-	-
CCCCCCCCN1C(=O)[C@H](CC(=O)NCc2ccc(OC)c(OC)c2)C[C@@]2(C(=O)OC)CCCCC=C12	-	.	.	.	-	.
O=C(Nc1ccc(Nc2ccccc2)cc1)C1CC1	-	25µM	?	-	-	?
COc1cccc(-c2sc3ccc(OC)cc3c2-c2ccc(C(N)=O)cc2)c1	-	-[0.501 µM]	-	-	-	-
C(=N\Nc1nc(Nc2ccccc2)nc(N2CCOCC2)n1)/c1c[nH]c2ccccc12	-	.	32µM	-	-	50µM
CCc1nc2sc3ccccc3c(=O)c2c(=O)n1Cc1ccco1	?	-	?	-	-	56.2µM
CC(C)(C)C(=O)NC(n1cnc2c(N3CCOCC3)ncnc21)C(Cl)(Cl)Cl (stereo not given)	-	.	-	-	-	-
CCN(c1ccccc1)S(=O)(=O)c1nnc(NC(=O)COc2ccc(OC)cc2)s1	.	-	-	-	.	-
CCC(C)NCCOCCOc1ccccc1-c1ccccc1 (stereo not given)	-	13µM	50µM	?	-	3.5µM
SMILES	Six1-Eya2 blk	G9a block	BAZ2B block	HP1b chromo inh	CtBP-E1A blk	JMJD2A Tudor inh
CCCCNC(=O)C(NC(=O)Cc1cc(C(F)(F)F)cc(C(F)(F)F)c1)C(=O)c1ccccc1 (stereo not given)	-	.	.	.	-	.
CN(C)c1ccc(CN2CCCCCC2)cc1	-	?	-	-	-	-
Cc1ccc(/C=C/C(=O)N2CC(C)CC(C)C2)o1 (stereo not given)	-	8.9µM	-	?	-	50µM
CCN1CCN(Cc2c(O)ccc3c2O/C(=C\c2ccccc2)C3=O)CC1	-	79µM	?	-	-	-
CCOc1ccc(-c2csc(/C(C#N)=C\c3ccc(O)c([N+](=O)[O-])c3)n2)cc1	?	?	7.08µM	35.5µM	-	22.4µM
Cc1ccc(Nc2nc(-c3c(C)n(C)n(-c4ccccc4)c3=O)c(C)s2)cc1	-	50µM	?	-	-	?
Cc1cc(C)n(CCCN2CCC(C(=O)Nc3cccc(-c4cccc(F)c4)c3)CC2)n1	-	.	-	-	-	-
COc1cc(NC(=O)CN2CCC(C)CC2)c(C)cc1[N+](=O)[O-]	-	-	-	-	-	-
Cc1ccc(C)c(S(=O)(=O)N2CCN(C(=O)c3ccc(-n4cncn4)c([N+](=O)[O-])c3)CC2)c1	-	-[0.501 µM]	-	-	-	-
CNC(=S)NNc1nc(N2CCOCC2)nc(N2CCOCC2)n1	-	?	-	?	-	25µM
Cn1cncc1C#Cc1ccc2cc(CCO)oc(=O)c2c1	-	-[0.501 µM]	56µM	-	-	-
CC(C)OC(=O)CC1C(=O)NCCN1C(=S)NC(=O)c1ccccc1 (stereo not given)	-	31.6µM	?	-	.	-
Cc1cccc(NC(=O)CN2C(=O)N/C(=C/c3ccc(-c4cccc(C(=O)O)c4C)o3)C2=O)c1	-	?	?	-	-	-
CCOc1cc(/C=N\NC(=O)OC)ccc1OC(=O)c1ccco1	-	-	-	-	-	-
Sc1oc(-c2ccccc2)cc1C=Nc1ccccc1	-71	0.89µM	20µM	?	-73	20µM
COCCn1c(SCC(=O)Nc2cccnc2Cl)nc2cc(Cl)ccc2c1=O	-	-[2.33 µM]	-	-	-	-
N#Cc1c(N)nc2c(c1-c1cccs1)CCCC2	-	-	-	-	.	-
O=C(O)c1nn2c(C(F)(F)F)cc(-c3cccs3)nc2c1Cl	-73.8	-	-	-	-66.9	-
Clc1ccccc1-c1ccc2ncnc(NC3CCNCC3)c2c1	.	-[0.501 µM]	.	.	.	.
COc1ccc(C2=NN(C(=O)CSc3nnc(-c4ccccc4F)o3)C(c3ccco3)C2)cc1 (stereo not given)	-	45µM	-	-	-	-
Cc1nnc(-c2ccccc2)c(=O)n1/N=C/c1c(O)ccc2ccccc12	-94	?	25µM	-	-	56µM
CC(=C1C(=O)c2ccccc2C1=O)N1CCN(c2ccc(F)cc2)CC1	-	50.1µM	-	-	.	-
COC(=O)C1=C(C)N(Cc2cccnc2)C(=O)C1	-	14µM	-	-	-	-
Cc1ccc(C)c(NC(=O)CN(C)C(=O)CSCc2c(C)noc2C)c1	-	32µM	-	-	-	-
O=C(O)c1ccn[nH]1	-	.	.	-	-	45µM
SMILES	Six1-Eya2 blk	G9a block	BAZ2B block	HP1b chromo inh	CtBP-E1A blk	JMJD2A Tudor inh
CCOC(=O)c1c(C)[nH]c(C)c1C(=O)CSc1nnc(-c2ccncc2)n1Cc1ccccc1	-	56µM	?	-	-	-
C/C(=N/NS(=O)(=O)c1ccc(C)c(C)c1)c1c[nH]c2ccccc12	-	-	-	-	-	-
Cc1cccc(-n2c(C)c(-c3ccccc3)[nH]c2=S)c1	-	.	?	?	-	35µM
Cc1ccc(CNC(=O)CN2C(=O)C3(SCC(=O)N3c3ccc(F)c(F)c3)c3ccccc32)cc1 (stereo not given)	.	-	-	-	.	-
CCN1CCN(CCNC(=O)c2ccc3c(c2)N(Cc2ccc(F)cc2)C(=O)/C(=C/c2ccccc2)S3)CC1	-	?	39.8µM	?	-	?
COc1cc(C(=O)NC(=S)Nc2ccccc2[N+](=O)[O-])cc(OC)c1OC	-	?	?	?	.	28µM

Compound activity deposited in PubChem BioAssay by National Center for Advancing Translational Sciences (NCATS).
